# Screening data (PubChem BioAssay)
# ELG1 DNA repair: ELG1-dependent DNA repair inhibition; Potency, µM (titrated, usually from 46.1 µM), for the others: at the top dose activity change, negative = inhibition, hits mostly inhibitors; HEK293T ELG1-luciferase reporter, luminescence, 16 h; DNA damage induced by 5-fluorouridine; 330,000 tested, 2.3% active; AID 504467; further: potency means the concentration at half of the fitted maximal effect; nearly all actives have a fitted effect of over 55% in size
#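 In this reporter screen, reduction of luminescence relative to DMSO vehicle indicated activity. Compounds and 5-fluorouridine were added together to 2,000 cells per well, incubated for 16 hr at 37 °C, then developed with ONE-Glo.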
# HT1080 IDH1KD tx: toxicity to HT-1080 IDH1 knockdown cells (counter line); HT-1080 IDH1 knockdown viability, ATP luminescence, 48 h; Potency, µM (highest dose often 46.1 µM), for inactives: at the top dose activity, negative = toxicity, most hits filed as cytotoxic; 360,000 tested, 2% active; AID 686971;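 further: potency means the concentration at half of the fitted maximal effect; 0% = DMSO wells and -100% = cell-free medium wells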
#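 CellTiter-Glo luminescence after 48 h compound exposure at 37 degrees C of IDH1-knockdown HT-1080 cells in 5% FBS RPMI. %Activity scaled between DMSO wells and cell-free media wells, with curves fitted and assigned curve classes.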
# IL-1B inflam inh: blocks inflammasome-driven IL-1 beta release. THP-1 LPS/ATP IL-1B secretion, AlphaLISA, 16 h; hits give low values. activity change, % at 57.5 µM. 360,000 tested, 4.7% active; in the data active means activity change below about -50%; inconclusive means mostly about -30% to -49%
#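 THP-1 cells pretreated 1 hr with compounds (up to 57.5 uM final), then stimulated with LPS (250 ng/mL final) plus ATP (1.25 mM final); secreted IL-1B measured by AlphaLISA after 16 hr, decreased signal indicating inhibition.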
# DT40 TDP1 no CPT: qHTS for Inhibitors of human tyrosyl-DNA phosphodiesterase 1 (TDP1): qHTS in cells in absence of CPT; DT40 Tdp1-/- hTDP1 cells, no CPT, ATP luminescence, 48 h; Potency, µM (titrated, usually from 46.2 µM), for the others: at the highest dose activity change, negative = growth inhibition, hits mostly inhibitors; 420,000 tested, 15% active; AID 686978, 2013; further: potency means the concentration at half of the fitted maximal effect; nearly all actives have a fitted effect of over 55% in size
#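 Cells were dispensed at 400 per well, compounds added by pin tool, plates incubated ≥48 hr at 37 °C, then CellTiter-Glo added for 30 min at room temperature before luminescence reading. Line: DT40 Tdp1-/- complemented with hTDP1; camptothecin omitted.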
# HT1080-NT tox: kills 2HG-producing HT-1080-NT fibrosarcoma cells | HT-1080-NT fibrosarcoma viability, CellTiter-Glo ATP luminescence, 48 h | Potency, µM (series often up to 46.1 µM), inactives show at the top dose activity, negative = less viability, actives largely listed as cytotoxic | 360,000 tested, 1.6% active;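 further: NT is the 2HG producing partner of a matched IDH1 knockdown line; potency means the concentration at half of the fitted maximal effect; 0% = DMSO-treated cells and -100% = media-only wells without cells; nearly all actives have a fitted effect of over 55% in size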
#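 HT-1080-NT fibrosarcoma cells (2HG-overproducing), 750 cells/well in RPMI with 5% FBS, dosed after 2 h and incubated 48 h at 37C. CellTiter-Glo luminescence normalized to DMSO and no-cell wells; concentration-response curves fitted and classed.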
# DT40 TDP1 CPT: growth inhibition of DT40 Tdp1-/-;hTDP1 cells with camptothecin (screen for TDP1 inhibitors); chicken DT40 Tdp1-/-;hTDP1 cells + 20 nM CPT, ATP luminescence, 48 h; Potency, µM (doses to about 46.2 µM), without a hit: at the highest dose activity change, negative = growth inhibition, usual class: inhibitors; 420,000 tested, 12% active; AID 686979; further: potency means the concentration at half of the fitted maximal effect; nearly all actives have a fitted effect of over 55% in size
#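 Cell growth measured by CellTiter-Glo luminescence after a minimum 48 h, 37 C compound exposure with 20 nM CPT in Tdp1-knockout DT40 cells stably expressing hTDP1, seeded 400/well; qHTS titration format.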
# Active calls of the source: *; ? = inconclusive; . = not tested or not shown; [ ] = dose if it differs, or a comment. Rows were chosen to be rich in hits. Some 19% of all compounds tested hit in one or more screens of this group. Unless noted, the call rests on the fitted dose curve; in most records, active means well fitted curve in the direction sought with a large enough effect; inconclusive means small, poorly fitted or top-dose-only effect, or another doubt; inactive means no such curve, though single readings can be large; an effect the other way counts as inactive or inconclusive. Unless noted, on the % scale 0 is the no-effect control and ±100 the full control effect.
SMILES,ELG1 DNA repair,HT1080 IDH1KD tx,IL-1B inflam inh,DT40 TDP1 no CPT,HT1080-NT tox,DT40 TDP1 CPT
O=c1ccc2c(O)c3ccoc3cc2o1,?,-0.6%,-0.2,?,-2.2%,-11.1%
COc1cccc(NP(=O)(Oc2ccccc2Cl)Oc2ccccc2Cl)c1,?,?,-87.3*,18.4µM*,20.6µM*,?
O=C1NC(=O)C(=Cc2cccs2)C(=O)N1,.,-9.9%,-17.6,16.4µM*,1.9%,18.4µM*
CCCCn1c(NC(=O)c2ccc(Br)o2)c(C(=O)OCC)c2nc3ccccc3nc21,?,-29.7%,-7.2,20.6µM*,?,?
CN1C(=O)C(O)N=C(c2ccccc2)c2cc(Cl)ccc21 (centres undefined),.,.,.,0.7%,.,7.1%
COc1ccccc1-n1c(/C=C/c2ccc(O)cc2)nc2ccccc2c1=O,?,0.0%,?,?,-8.7%,?
CCNC1(c2cccs2)CCCCC1=O (centres undefined),.,.,.,-16.5%[21.1 µM],.,5.9%[21.1 µM]
Cc1ccc(CN2CCSc3ccc(C(=O)N4CCC5(CC4)OCCO5)cc32)cc1,0.3%,-12.1%,?,?,-25.2%,?
CC1=C(O)C(=O)[C@H]2O[C@@H]2C1=O,.,.,.,10.6µM*,.,7.5µM*
COc1ccc2c(c1)c(=O)c(C(=O)c1ccc(Cl)cc1)cn2CC(=O)Nc1ccc2c(c1)OCCO2,.,.,.,20.6µM*,.,18.4µM*
NS(=O)(=O)c1ccc(CCNc2nn3c(-c4ccc(F)c(Cl)c4)cnc3s2)cc1,.,11.6µM*,?,23.1µM*,?,16.4µM*
Cc1ccccc1-n1c(C)nc2ccsc2c1=O,.,-3.0%,-2.2,-6.8%,-11.1%,-2.4%
O=C1NC(=O)C(=Cc2ccc(SC3CCCCC3)o2)C(=O)N1,?,?,?,?,?,16.4µM*
CCN1C[C@@H]2[C@@H]3C(=O)N(Cc4ccccc4)C(=O)[C@@H]3[C@](CC)(C1=O)N2C(=O)c1ccc(C(C)(C)C)cc1,.,0.0%,23.4,?,-0.2%,?
CN1CCc2cc(O)cc3c2[C@H]1Cc1ccc(O)c(O)c1-3,.,5.8µM*,-17.4,2.59µM*,8.2µM*,1.64µM*
CN(C)C(=O)Oc1ccc2oc(=O)cc(-c3cc4ccccc4o3)c2c1,-28.5%,7.0%,0.0,-12.6%,4.1%,-23.2%
Oc1cc(O)cc(/C=C/c2ccc(O)cc2O)c1,?,?,-3.8,?,?,?
COc1ccc2nc(NC(=O)CCNS(=O)(=O)c3ccc4c(c3)oc(=O)n4C)sc2c1,19.9%,8.2%,21.3,?,15.5%,-27.4%
CN(C)P(=O)(NC(=O)c1cccn1C)N(C)C,-1.3%,-2.3%,-29.4,-1.5%,-4.2%,0.7%
CC(C)CCNC(=O)c1c(N)n(CC2CCCO2)c2nc3ccccc3nc12 (centres undefined),?,?,?,29.1µM*,?,25.9µM*
C=C(C)CN1CC[C@@]23c4c5ccc(O)c4O[C@H]2c2[nH]c4ccccc4c2C[C@]3(O)[C@@H]1C5,.,.,.,26.6µM*,.,-104.8%
Cc1c(C(=O)O)cc(-c2ccccc2)n1Cc1ccccc1,-2.5%,-9.2%,-0.3,-3.4%,-10.2%,4.9%
COC(=O)C1=C(c2ccc(OCc3ccccc3)cc2)C[C@@H]2CC[C@H]1N2C(=O)NCc1ccc(OC)c(OC)c1,?,-9.3%,11.7,23.1µM*,-29.4%,18.4µM*
COC(=O)C1=C(c2ccc(C(C)=O)cc2)C[C@@H]2CC[C@H]1N2C(=O)N1CCC(O)CC1,7.7%,4.2%,15.3,4.9%,-4.3%,9.6%
CN(C)C(=S)SC(=S)N(C)C,.,.,.,0.841µM*,.,0.841µM*
SMILES,ELG1 DNA repair,HT1080 IDH1KD tx,IL-1B inflam inh,DT40 TDP1 no CPT,HT1080-NT tox,DT40 TDP1 CPT
CCOc1cc(C2NCc3ccccc3-n3cccc32)ccc1O (centres undefined),-8.5%,-6.5%,-57.2*,?,-10.8%,23.1µM*
COc1ccc(CCn2c(O)c(/C=N/N3CCOCC3)c(=O)[nH]c2=O)cc1OC,18.3µM*,0.8%,18.1,-26.6%,-2.0%,6.6%
Cc1cccc(C)c1Oc1nc(-c2ccccc2)ncc1S(=O)(=O)c1ccccc1,16.6%,-0.1%,2.2,18.4µM*,-3.2%,?
COc1cc(C2C(C#N)=C(N)OC3=C2C(=O)CC(C)(C)C3)ccc1OC(=O)N1CCOCC1 (centres undefined),7.9%,?,13.9,-14.9%,10.7%,-2.6%
Cc1cccc(C)c1OCC(=O)Nc1ccc(Cl)cc1C(=O)c1ccccc1,.,.,.,-10.5%,.,7.7%
Cc1ccc2c(CN3CC=C(c4ccccc4)CC3)cc(=O)oc2c1C,12.4%,4.9%,0.7,23.1µM*,4.5%,?
Cc1ccc(NC(=O)OC(C)CNC(=O)Oc2cccc(C)c2)cc1 (centres undefined),?,-0.4%,14.6,-7.7%,-0.4%,-25.6%
Cc1ccc(C)c(CN2C(=O)c3ccccc3Sc3ccc(C(=O)N4CCC5(CC4)OCCO5)cc32)c1,.,.,.,20.6µM*,.,?
CCC(C)C(=O)OC1C(O)C2C(CN3CC(C)CCC3[C@]2(C)O)C2C[C@]34O[C@@]5(O)C(OC(=O)C(C)(O)C(C)O)CCC3(C)C5C(OC(C)=O)C(OC(C)=O)C4[C@@]21O (some centres undefined),.,.,.,6.5%,.,-0.9%
Cc1cccc(/C(N)=N/OC(=O)N2CCOCC2)c1,-2.6%,11.2µM*,-17.6,18.4µM*,?,16.4µM*
O=c1oc2ccccc2c(O)c1[C@H]1c2ccc(O)cc2Oc2c1c(=O)oc1ccccc21,?,-18.8%,-91.9*,23.1µM*,?,?
CC(=O)c1ccc(OC(C)C)c(Cc2c(O)[nH]c(=S)[nH]c2=O)c1,-4.0%,0.3%,2.7,11.4%,3.6%,-4.5%
CC(=O)OC1CCC2(C)C(CCC3C2CC(=O)C2(C)C3CC(N3CC3)C2C(C)=O)C1 (centres undefined),.,-17.8%,-72.1*,13µM*,-5.3%,7.31µM*
COCCNC(=O)c1ccc(N2CC3CC(C2)c2cccc(=O)n2C3)c([N+](=O)[O-])c1 (centres undefined),7.5%,11.7%,3.0,-11.5%,?,-7.9%
CN1OC[C@@H]2CN[C@H](c3ccc(Br)cc3)C[C@@H]21,.,-0.7%,4.8,-17.2%,5.9%,-19.8%
O=C(CCn1nc(-c2ccc(Cl)cc2)ccc1=O)N1CCC2(CC1)OCCO2,-4.2%,0.1%,-4.0,-9.4%,-1.8%,-17.1%
CCCCOCCCn1c(N)c(C(=O)OC(C)COC)c2nc3ccccc3nc21 (centres undefined),?,-21.5%,?,?,-25.4%,?
Cc1oc2cc3oc(=O)c(CCC(=O)N4CCCCC4)c(C)c3cc2c1C,.,.,.,23.1µM*,.,11.6µM*
NC(=O)C1(N2CCCCC2)CCN(CC(=O)Nc2ccc(Oc3ccccc3)cc2)CC1,.,?,-27.3,?,-26.1%,?
Cc1ccc(CN(C)C(=O)c2cccc(S(=O)(=O)N3CCN(c4ccccc4)CC3)c2)cc1,.,-25.7%,?,14.6µM*,-6.4%,?
